# From PMC4242493, “Sequence specificity incompletely defines the genome-wide occupancy of Myc”
# Over roughly 33,000 sequences, “normalized occupancy” has its median near 0.075; the highest 2% begin near 0.095. For the sample, the highest values were picked, then their nearest neighbours and some sequences at random.
# Target: MaxL homodimer (Homo sapiens, UniProt P61244 1-160)
# Experiment: universal protein-binding microarray (PBM); PBS-based mixture, 10 nM His-tagged protein dimer, 2% milk, 200 ng/uL BSA, 50 ng/uL salmon testes DNA, 0.02% TX-100; detection with Alexa 488 anti-His antibody;; high values mean tight binding
# Details: protein: recombinant; tags: C-terminal His-tag (pET21a); chain copies: 2; dsDNA, one strand shown
# Procedure, shortened: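 Agilent 4 x 44 K arrays carrying the 'all 10-mer' universal design were incubated with His-tagged protein dimer at 10 nM. Protein that bound was tagged using fluorophore-conjugated anti-His antibody at 10 ng/μL, and a GenePix 4400A scanned the arrays to give an intensity for every 8-mer. Each binding occupancy value expresses an intensity relative to the top-ranked intensity.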
# Sequence of MaxL homodimer (P61244 whole entry): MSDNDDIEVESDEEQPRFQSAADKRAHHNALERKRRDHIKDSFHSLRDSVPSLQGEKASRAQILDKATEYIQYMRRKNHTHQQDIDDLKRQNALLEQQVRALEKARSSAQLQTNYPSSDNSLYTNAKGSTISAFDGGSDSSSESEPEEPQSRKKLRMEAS
row,Sequence,binding signal [normalized occupancy]
1,ACATGGGC,0.0848
2,AACCCCTC,0.0767
3,CAATGCCG,0.0728
4,ATATGCTC,0.0928
5,AATCACGA,0.0856
6,CACGAGTA,0.103
7,ACCACGGA,0.0736
8,AACGCGAC,0.0746
9,GCGCGCGC,0.0821
10,AAGCAGTA,0.0725
11,GATGGACA,0.0742
12,GTGAGTGA,0.0775
13,ATGCATGG,0.0969
14,CCACGTAG,0.0817
15,AGCGTGAG,0.091
16,AGATGTGA,0.085
17,CTGTGGAC,0.0726
18,ACATGTAC,0.0958
19,ACACATGA,0.107
20,ACATGATC,0.101
21,ATGCCCCA,0.0786
22,CGTGTGGA,0.0865
23,TGAGATAA,0.0797
24,CTACATGC,0.089
25,GGTGGGAC,0.0719

row,Sequence,binding signal [normalized occupancy]
1,ATTGGCAG,0.0726
2,AGTTCTAC,0.0751
3,GAGACATC,0.0756
4,CAAAATGG,0.0769
5,CGTTATAA,0.079
6,CCCACGCC,0.099
7,ACGCGCCT,0.0828
8,CACGAGAG,0.0911
9,ACCTGATG,0.0825
10,AATTTCTA,0.0767
11,CACGTTTC,0.105
12,AACGACTG,0.0722
13,ATGTCAAT,0.0778
14,TAATTGTA,0.0773
15,CCACGTGG,0.971
16,ACTAGTTA,0.0749
17,CTACCCCA,0.0788
18,GGCATGAC,0.0858
19,CCACGAGG,0.182
20,GAGTGATA,0.0802
21,AATCGTAC,0.0751
22,AGTTCTAA,0.0746
23,AACACGTT,0.128
24,GCATGACA,0.088
25,CATGTCTC,0.0933

row,Sequence,binding signal [normalized occupancy]
1,CACGCAGC,0.085
2,GACATTAC,0.0843
3,GATGTCCA,0.0757
4,TATGCTAA,0.0798
5,ACCACGCT,0.123
6,TCACGCCA,0.0851
7,ATATGGTA,0.0884
8,ACAGCGTG,0.123
9,GTCGCTGA,0.0755
10,GGCTAGCA,0.0747
11,CACGTTGG,0.122
12,AGGTTCTA,0.0755
13,TGATGGCA,0.08
14,CAAGTGTG,0.086
15,GTGCATGA,0.0961
16,ATATGTTC,0.0831
17,CCGTGGCC,0.0738
18,ACGCGCGC,0.0821
19,ACCCCATG,0.102
20,ATTCGAGG,0.0723
21,AAGGAAAG,0.0804
22,CTTAAGCA,0.077
23,ACTCCAGT,0.0743
24,AAACGTTT,0.0755
25,ATGTGGAC,0.0955

row,Sequence,binding signal [normalized occupancy]
1,AAAGTGGA,0.0743
2,AGGTGGGG,0.0822
3,CCATGGCG,0.0768
4,AAAAGCTA,0.0755
5,ATGAGCGG,0.0799
6,CCGATAAA,0.0723
7,CCCACACA,0.0838
8,CCCCCACG,0.0958
9,CATTAGAA,0.0752
10,AACCTAAC,0.0728
11,ATTCAGTA,0.0734
12,CCCGTGTC,0.0814
13,CTTGTAAC,0.0775
14,CACATGAG,0.109
15,AATAGAGC,0.0803
16,ACTTTAGG,0.073
17,GCAACAGA,0.0747
18,AGGTGATG,0.0834
19,AACCACCA,0.0807
20,AGCGTATG,0.0754
21,CTGACTCA,0.0764
22,TGGCTAAA,0.074
23,GACCTTGA,0.0732
24,AGGCGCGC,0.0762
25,GATGAGGC,0.0786

row,Sequence,binding signal [normalized occupancy]
1,AGATGTAC,0.0766
2,ACTTGGTA,0.0735
3,GGGCGTTA,0.0774
4,ATGGCAGG,0.0815
5,GCGTACAA,0.0756
6,AATGTGGG,0.0907
7,CCCCACGC,0.0979
8,ATGCGCAC,0.0828
9,ATACAACA,0.0788
10,ACCCGCTG,0.0761
11,ACGCATGA,0.102
12,CACGCGCG,0.133
13,CACGCCCA,0.0892
14,CGGCATAC,0.0757
15,AGTCACAT,0.101
16,ACGCATTC,0.0764
17,AAACGTTG,0.0765
18,ACGCATGC,0.124
19,ATTATGAC,0.0798
20,AAGCGTAT,0.0722
21,AGCATTTC,0.0792
22,CCCACAGC,0.0741
23,CCCACGTC,0.0804
24,AAGTGATC,0.0794
25,GAATGTAC,0.0769

row,Sequence,binding signal [normalized occupancy]
1,CGCGTGCA,0.134
2,ATGACGCG,0.0781
3,CCCGCGCC,0.0733
4,CATGCGCC,0.111
5,AGGTGGTC,0.0855
6,CTAAGGTC,0.0732
7,AGGTGTGG,0.0847
8,ACCACGAT,0.0936
9,CGCCGAAA,0.0723
10,ACTCATGC,0.0969
11,AGTGACCA,0.0753
12,ACACGCTG,0.108
13,AATCATGG,0.0832
14,ACATGTCG,0.1
15,GACAAGCC,0.0728
16,ATGTGCGG,0.104
17,AGAACGCA,0.0762
18,AAATTGCA,0.0733
19,ATCGCCAG,0.0753
20,ACACGTCT,0.0781
21,AGCATGAA,0.0874
22,CCAATGGA,0.0747
23,AACATCTC,0.0748
24,ATATCTCC,0.0807
25,AATCACGT,0.099

row,Sequence,binding signal [normalized occupancy]
1,AAGGCATG,0.0988
2,CCAACCCA,0.0759
3,AACGTGGT,0.125
4,CGACCCAC,0.0808
5,AATCATGC,0.0958
6,CCGTGTGC,0.0858
7,CCCCACGA,0.0848
8,CGACGTGC,0.083
9,ATCATGAC,0.0868
10,AGGTGGAT,0.08
11,ACGCGTGA,0.114
12,GGTGCGGA,0.0762
13,CGCGTCGA,0.0756
14,TCATGTAA,0.0936
15,ACCGCTAC,0.0748
16,AAACTATT,0.0745
17,CACGTTCA,0.0904
18,AAAGGTGT,0.0816
19,AACAGGAT,0.0759
20,AGGTGCAT,0.0863
21,AATAAGTA,0.0754
22,CATGCTTA,0.104
